Laboratory results taken from PubChem BioAssay (Tox21).
Several values for one entry are separate records, joined by “and”; a condition that tells them apart may be missing. Identical values can stand only once. Results filed as inconclusive are left out. A call without a number means that no potency is given here. Activity calls are given as the source filed them. Calls come from the whole dose curve; as a rule, active = well fitted cell-killing curve with a large enough effect in the repeat runs; inconclusive = weak or mixed curves; inactive = flat fitted curve, though single readings scatter.

test: qHTS assay to identify small molecule antagonists of the TGF-beta/Smad signaling pathway - cell viability counter screen (AID 1346824); details: SBE-bla HEK293T viability, CellTiter-Glo luminescence; series mostly up to 76.8 µM; note: nearly all actives have a fitted effect of over 50% in size
Excerpt: U.S. Tox21 Program National Center for Advancing Translational Sciences [NCATS] NIH Chemical Genomics Center [NCGC] U.S. Environmental Protection Agency [EPA] National Institutes of Environmental Health Sciences [NIEHS] National Toxicology Program [NTP] U.S. Food and Drug Administration [FDA] Tox21 Assay Overview: Transforming growth factor beta (TGF-beta) superfamily consists of a large number of structurally related dimeric proteins that act as hormones or local mediators in regulating a wide range of biological functions. This superfamily includes TGF-betas themselves, the bone morphogenetic proteins (BMPs) and the activins. These ligands induce oligomerization of serine/threonine receptor kinases and phosphorylate the cytoplasmic signaling molecules of Smad protein family. CellSensor SBE-bla HEK 293T cell line (Life Technologies, Carlsbad, CA), responsive to TGF-beta was used to screen Tox21 10K compound library for identification of agonists/antagonists of the Smad signaling pathway. This cell line contains a beta-lactamase reporter gene under control of the Smad binding element (SBE) stably integrated into HEK 293T cells. Also cytotoxicity of the compounds was tested in parallel by measuring the cell viability using CellTiter-Glo assay system in the same wells.
Tox21 Assay Protocol Summary: SBE-bla HEK 293T cells were dispensed at 4,000/well in 5 uL of assay medium into black wall/clear-bottom 1536-well plates using a Multidrop Combi (ThermoFisher Scientific, Waltham, MA) dispenser. After the assay plates were incubated at 37 C and 5% CO2 for an overnight, 23 nL of compounds dissolved in DMSO, positive controls or DMSO only was transferred to the assay plate by a Pintool station (Kalypsys, San Diego, CA). Compound transfer was followed by the addition of 1 uL of 0.25 ng/mL TGF-beta1 or assay buffer using two separate tips of Flying Reagent Dispenser (FRD, Aurora Discovery, San Diego, CA). The assay plates were incubated at 37 C and 5% CO2 for 5 hr. One uL of LiveBLAzer B/G FRET substrate (Life Technologies) was added using a Flying Reagent Dispenser (FRD, Aurora Discovery, San Diego, CA) and the plates were incubated at room temperature for 2 hr. Fluorescence intensity (405 nm excitation, 460 nm and 530 nm emissions) was measured using an Envision plate reader (PerkinElmer, Shelton, CT). For cytotoxicity read, 4 uL of CellTiter-Glo reagent (Promega Corporation, Madison, WI) was added to each well of the assay plates using FRD. After 30 min incubation at room temperature, the luminescence intensity was measured using ViewLux plate reader (PerkinElmer).
Potency is the fitted concentration of half-maximal effect.

Structure (SMILES) | Potency
COc1ccc(CO)cc1 | inactive
NC(=O)CN1CCCC1=O | inactive
CC(C)(C#N)N=NC(C)(C)C#N | inactive
CC1CC(=O)O1 (stereo not given) | inactive
C=CC(=O)OCC(CC)(COC(=O)C=C)COC(=O)C=C | inactive
[Cl-].[Cl-].[Cl-].[Fe+3] | inactive
c1ccc2c(c1)Nc1ccccc1S2 | inactive
[CH3][Sn]([Cl])([Cl])[Cl] | inactive
ClCc1ccccn1 | inactive
Clc1cccc(C(Cl)(Cl)Cl)n1 | inactive
Cc1cc(Cl)ccc1N=CN(C)C | inactive
CN(C)c1nc(=O)n(C2CCCCC2)c(=O)n1C | inactive
C[C@]12CCC(=O)C=C1CC[C@@H]1[C@@H]2CC[C@@]2(C)[C@H]1CC[C@]2(C)O | inactive
CN(C)P(=O)(N(C)C)N(C)C | inactive
CCOP(=S)(OCC)SCSC(C)(C)C | inactive
CC(O)CN(CC(C)O)CC(C)O (stereo not given) | inactive
CS(=O)(=O)NC(=O)c1cc(Oc2ccc(C(F)(F)F)cc2Cl)ccc1[N+](=O)[O-] | inactive
Cc1cccc(N=Nc2ccc(N(C)C)cc2)c1 | inactive
N#CCCCCC#N | inactive
COP(=S)(OC)Oc1ccc(Sc2ccc(OP(=S)(OC)OC)cc2)cc1 | inactive

Structure (SMILES) | Potency
C[C@]12CC[C@H]3[C@@H](CCC4=CC(=O)CC[C@@H]43)[C@@H]1CC[C@@H]2O | inactive
Nc1ccc([N+](=O)[O-])cc1N | inactive
Oc1ccc(Cl)cc1Cl | inactive
CCCCOCC1CO1 (stereo not given) | inactive
CC1(C)Cc2cccc(O)c2O1 | inactive
ClC(Cl)(Cl)Br | inactive
N#Cc1nn(-c2c(Cl)cc(C(F)(F)F)cc2Cl)c(N)c1S(=O)C(F)(F)F (stereo not given) | inactive
CC(C)(c1ccccc1)c1ccc(O)c(C(C)(C)c2ccccc2)c1 | 54.4 µM (active) and 43.6 µM (active)
COC(=O)Nc1nc2ccccc2[nH]1 | inactive
CC(C)=CC1C(C(=O)OCc2cccc(Oc3ccccc3)c2)C1(C)C (stereo not given) | inactive
CCC/C=N/O | inactive
Cc1ccc(N=CN(C)C=Nc2ccc(C)cc2C)c(C)c1 | inactive
CCOC(=O)c1ccccc1N | inactive
CCCCCCCCCC(CC)c1ccc(S(=O)(=O)O)cc1 (stereo not given) | inactive
Cn1c(-c2ccccc2)cc(-c2ccccc2)[n+]1C | inactive
COP(=S)(OC)SCn1nnc2ccccc2c1=O | inactive
CCC1(c2ccc(N)cc2)CCC(=O)NC1=O (stereo not given) | inactive
Clc1cccc(Cl)c1 | inactive
O=C1CCCO1 | inactive
CN(C)c1ccccc1 | inactive
